Here are results for 19 compounds from PubChem BioAssay.

“And” between values parts separate entries of the source, which are not always exact repeats. Equal entries are not always repeated. The source made the active and inactive calls.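 The calls were made as follows, unless noted: active = at least 20% inhibition of 6-phosphogluconate dehydrogenase activity; inactive = the rest.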

Assay [1] has as its target 6-phosphogluconate dehydrogenase, decarboxylating (Homo sapiens) (UniProt P52209). Nature of the assay: inhibition of human phosphogluconate dehydrogenase – biochemical, recombinant enzyme, NADPH absorbance, primary screen (AID 1159550). To be noted: recombinant 6PGD, NADPH absorbance 341 nm; at 10 µM; stronger effect = higher value.
A short description of assay [2]: Wnt pathway potentiators raising nuclear beta-catenin – imaging, WNT3A-conditioned medium, mouse C2C12, NPC library, primary screen (AID 1117326; in the data active = nuclear beta-catenin stimulation mostly above about 4.2%, no sharp cut-off; inactive = mostly below about 10%). As to conditions: stronger effect = higher value.
Assay [3] in a line: growth inhibition of GSK3B-pretreated HCT116 cells – cell-based, CellTiter-Glo, 0.2 to 20 µM (AID 1117336;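 active = compounds lowering colon cancer cell viability after pretreatment blocking the GSK3B kinase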). To be noted: HCT116 viability after GSK3B inhibitor, at 20 µM, stronger effect = higher value. For orientation: Cellular ATP, detected with luciferase, serves as a proxy for viable cell number.
Assay [4] is described as follows: HCT116 colon cancer cell growth inhibition, primary screen, CellTiter-Glo luminescence, NPC library (AID 1117342;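 active = compounds that lower survival of HCT116 colon cancer cells in the luminescence readout, no numeric limit stated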). As to conditions: at 20 µM (top of the series).
Assay [5] in a line: reduced SW480 viability measured with CellTiter-Glo, NPC library, primary (AID 1117343;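 active = compounds that lower viability of the colon cancer cells in the luminescence readout, with no numeric limit stated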). To be noted: CellTiter-Glo luminescence; at 20 µM (top of the series).
Assay [6] can be described thus: NPC library primary testing for decreased DLD-1 cell viability via CellTiter-Glo (AID 1117346;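 active = compounds that lower survival of DLD-1 colon cancer cells in the luminescence readout, no cutoff given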). As to conditions: DLD-1 viability, CellTiter-Glo luminescence; at 20 µM (top of the series).
Assay [7] in a line: stimulators of insulin release from INS-1E, primary screen, cell-based, 5 mM glucose, NPC library (AID 1117329;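 active = compound raises insulin release from rat beta cells at 5 mM glucose, no numeric limit stated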). To be noted: rat INS-1E insulin secretion, at 10 µM, stronger effect = higher value.
Assay [8] in a line: GLP1 release stimulators, primary, NCI-H716, NPC library (AID 1117341;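 active = compound raises GLP1 secretion from the human gut endocrine cells, with no numeric limit stated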). To be noted: NCI-H716 cells, at 10 µM, stronger effect = higher value.
Assay [9] in a line: P. berghei load reduction in hepatocytes – cell-based, HepG2, luciferase luminescence, HepG2 viability, primary screen (AID 624349; in the data active = parasite load remaining mostly below about 12%, no sharp cut-off; inactive = mostly above about 10%;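 also: 100% = mean of DMSO negative control wells on the same plate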). To be noted: P. berghei liver stage in HepG2, luciferase luminescence, concentration not given here; parasite load remaining: stronger effect = lower value; viability: measured here: HepG2 viability without parasites.
Assay [10] in a line: inhibition of endothelial tube formation, primary screen, imaging, VEGF stimulated, CD31 staining, tube area, NPC library (AID 1117340;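 active = compound that reduces growth-factor-driven endothelial tube area in a mixed cell culture, no cutoff stated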). To be noted: VEGF-stimulated ADSC/ECFC co-culture, at 10 µM, stronger effect = higher value.
Assay [11] is described as follows: EMT-state selective cytotoxicity in co-culture – imaging, PC-3E GFP, TEM4-18 mCherry, primary screen (AID 1345086;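 active = compounds killing one labelled cell type while sparing the other, by normalised counts and ratio limits, not self-fluorescent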;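 as to all read-outs here: cells exposed to compound for 72 h before imaging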;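 as to red/green cell ratio (normalised): normalised mesenchymal count divided by normalised epithelial count so high means epithelial killing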). As to conditions: PC-3E GFP / TEM4-18 mCherry co-culture, imaging cell counts, at 1 µM; for red/green cell ratio (normalised): actives lie on both sides.
Assay [12] is described as follows: viability loss with induced miR-34 in A549 – imaging, A549 dox-inducible miR-34, nuclei and caspase counts, primary screen (AID 1347080;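 active = compounds whose cell count with miR-34 switched on is under 0.7 times the count with it off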). As to conditions: A549 miR-34 inducible, Hoechst nuclei count, 48 h.
Assay [13] deals with NAD(+) hydrolase SARM1 (Homo sapiens) (UniProt Q6SZW1). Nature of the assay: blocking NAD cleavage by SARM1 SAM-TIR – cell lysate, NAD-Glo luminescence (AID 1508614;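 active = compound whose remaining NAD level is above about 45 nM, limit read from the data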;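 also: higher remaining NAD means stronger inhibition of SARM1 NADase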). As to conditions: SAM-TIR HEK293T lysate NADase, at 1 µM, stronger effect = higher value.
NAD(+) hydrolase SARM1 (Homo sapiens), sequence (Q6SZW1 whole entry, looked up): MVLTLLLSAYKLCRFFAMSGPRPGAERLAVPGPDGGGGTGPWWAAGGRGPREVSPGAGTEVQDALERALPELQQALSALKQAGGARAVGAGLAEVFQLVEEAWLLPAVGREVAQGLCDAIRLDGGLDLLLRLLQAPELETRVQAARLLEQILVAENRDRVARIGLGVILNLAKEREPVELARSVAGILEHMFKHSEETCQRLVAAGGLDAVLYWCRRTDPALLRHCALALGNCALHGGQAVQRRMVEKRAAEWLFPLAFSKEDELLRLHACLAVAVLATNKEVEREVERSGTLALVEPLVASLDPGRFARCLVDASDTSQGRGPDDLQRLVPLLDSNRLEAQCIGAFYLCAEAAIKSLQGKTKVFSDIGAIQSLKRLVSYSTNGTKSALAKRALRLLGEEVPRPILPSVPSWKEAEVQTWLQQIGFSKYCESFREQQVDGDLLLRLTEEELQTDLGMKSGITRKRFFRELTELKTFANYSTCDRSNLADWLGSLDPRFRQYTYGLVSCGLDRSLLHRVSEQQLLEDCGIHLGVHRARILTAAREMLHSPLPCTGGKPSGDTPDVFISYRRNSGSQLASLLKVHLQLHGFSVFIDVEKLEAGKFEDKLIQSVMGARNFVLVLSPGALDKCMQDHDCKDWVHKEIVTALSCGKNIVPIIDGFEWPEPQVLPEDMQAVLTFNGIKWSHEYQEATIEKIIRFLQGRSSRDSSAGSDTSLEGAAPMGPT
Assay [14] can be described thus: compounds altering circadian rhythm period length – cell-based, LOPAC library, luminescence reporter (AID 2774; call rule not given here;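 also: values are relative to mean of DMSO wells on each plate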). As to conditions: circadian reporter cells, at 7 µM, actives lie on both sides.
Assay [15] in a line: compounds altering viability of human ES cells (AID 493140; call rule not given here;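 also: cells exposed to compounds for four days before counting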). As to conditions: human embryonic stem cell survival screen; stronger effect = higher value.
In assay [16] the test system is Hepatitis C virus NS3 helicase. As to the kind of experiment: blockers of NS3h binding to ssDNA – biochemical, fluorescence polarization, LOPAC1280 library, primary screen (AID 687035; in the data active = inhibition above about 37%). To be noted: Purified HCV NS3 helicase, Cy5-dT15 ssDNA binding fluorescence polarization; stronger effect = higher value; concentration not given here. In general terms: In fluorescence polarisation assays a small probe gives low polarisation when free and higher when bound to something large.

Assay [17] has as its system Aerobactin synthetase IucA (Klebsiella pneumoniae, hypervirulent). As to the kind of experiment: biochemical IucA inhibition screen of LOPAC library by absorbance (AID 1346212; call rule not given here;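 also: 100% = no compound wells and 0% = no enzyme wells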). As to conditions: IucA enzyme assay, absorbance (OD) readout; stronger effect = lower value;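 tested at 8 µM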.
Assay [18] is described as follows: MELAS cybrid and Rieske KO viability enhancers – cell-based, MELAS cybrids, Rieske KO mouse fibroblasts, CellTiter-Glo, primary screen (AID 1508586;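 active = mean z-score across replicates of 1.96 or higher in either the MELAS or the Rieske mutant cell line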;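 also: z relative to plate mean and SD of compound and empty wells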). To be noted: low glucose.
A short description of assay [19]: galactose survival enhancers in mitochondrial complex I cybrids – cell-based, galactose medium, ATP luminescence, primary screen (AID 1645843;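 active = z-score of at least 1.8 in each of two replicates, scored against plate mean and spread of sample wells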;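 also: positive z means more ATP and so rescue of galactose-driven cybrid death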). To be noted: complex I mutant cybrid cells, 72 h, stronger effect = higher value.
Where [20] appears, read: measured here: epithelial PC-3E GFP cell survival.
Where [21] appears, read: measured here: mesenchymal TEM4-18 mCherry cell survival.
Where [22] appears, read: measured here: relative caspase fold change +Dox/-Dox.
The mark [23] stands for this setting: measured here: total cells with miR-34 induction, stronger effect = lower value.
[24] abbreviates: measured here: total cells without miR-34 induction.

6-phosphogluconate dehydrogenase, decarboxylating (Homo sapiens), sequence (P52209 whole entry, looked up): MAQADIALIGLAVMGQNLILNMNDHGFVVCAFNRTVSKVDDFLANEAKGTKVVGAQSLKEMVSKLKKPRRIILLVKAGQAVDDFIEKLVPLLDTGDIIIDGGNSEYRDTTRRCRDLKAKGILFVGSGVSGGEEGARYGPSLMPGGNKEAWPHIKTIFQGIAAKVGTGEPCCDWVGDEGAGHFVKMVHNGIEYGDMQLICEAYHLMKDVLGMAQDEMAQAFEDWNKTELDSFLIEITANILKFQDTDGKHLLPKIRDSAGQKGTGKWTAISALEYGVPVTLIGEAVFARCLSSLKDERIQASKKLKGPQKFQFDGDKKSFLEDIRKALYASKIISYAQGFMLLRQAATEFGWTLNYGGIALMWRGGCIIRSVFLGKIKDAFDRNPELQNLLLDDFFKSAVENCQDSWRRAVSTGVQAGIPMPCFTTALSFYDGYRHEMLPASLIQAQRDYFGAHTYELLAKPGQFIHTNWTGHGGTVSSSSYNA

As to `COP(N)(=O)SC` (centres undefined), in assay [1], the inhibition (as a rule, the drop in the measured response relative to a control, in per cent) was 4.36% (inactive).

In the case of `COC(=O)C(Cl)C(=O)OC`, the nuclear beta-catenin stimulation was 0.3% (inactive) in assay [2] (at 10 µM) and 6.8% in assay [2] (stimulation, at 2 µM). Further, the viability decrease in assay [3] was 51.9% (active). Also, the inhibition of viability in [4] is 37.3% (inactive). Moreover, the viability decrease (inhibition) in [5] was -7.9% (inactive); in assay [6], 3.4% (inactive).

Regarding `CCOP(=S)(OCC)SCSc1ccc(Cl)cc1`, the nuclear beta-catenin stimulation in assay [2] (at 10 µM) was 1.3% (inactive); in [2] (stimulation, at 2 µM) it was -1.3%. Besides, the insulin secretion stimulation in assay [7] was -1.15% (inactive). For the same compound, the GLP1 secretion stimulation in assay [8] is -0.9% (inactive).

Consider `O=C(CC[N+](=O)[O-])OC[C@H]1O[C@@H](O)[C@H](OC(=O)CC[N+](=O)[O-])[C@@H](OC(=O)CC[N+](=O)[O-])[C@@H]1OC(=O)CC[N+](=O)[O-]`, for which, in assay [1], the inhibition was 0.279% (inactive).

For the compound `O=C1NCN(c2ccccc2)C12CCN(CCCOc1ccc(F)cc1)CC2`, the nuclear beta-catenin stimulation in assay [2] (at 10 µM) was 0.4% (inactive); in assay [2] (stimulation, at 2 µM), 8.5%. Besides, the viability decrease in [3] was 84.2% (active). For the same compound, in assay [4], the inhibition of viability is 59.4% (active). Moreover, the figures for the viability decrease (inhibition) in [5] and in [6] were 91% (active) and 87.1% (active), respectively.

On to `COCC(C)N(C(=O)CCl)c1c(C)csc1C` (centres undefined), for which the nuclear beta-catenin stimulation is 0.5% (inactive) in assay [2] (at 10 µM) and 2.6% in [2] (stimulation, at 2 µM). In assay [7], the insulin secretion stimulation was 0.7% (inactive). Moreover, the GLP1 secretion stimulation in assay [8] is -0.9% (inactive).

As to `CC(C)OC(=O)Nc1cccc(Cl)c1`, the inhibition in assay [1] was -6.1% (inactive).

Take `CN(C)C(=S)SSC(=S)N(C)C`: the parasite load remaining in [9] was 69.7% (inactive) and -0.72% (inactive). The viability (commonly a read-out of living cells in per cent, often relative to untreated cells) in [9] was 84.1% and 106%. Moreover, the nuclear beta-catenin stimulation was 68.4% (active) in assay [2] (at 10 µM) and 48.7% in assay [2] (stimulation, at 2 µM). Further, the viability decrease in [3] was 65% (active). Besides, in [10], the tube area decrease was 39.3% (inactive). Also, the inhibition of viability in assay [4] is 16.3% (inactive). Moreover, the viability decrease (inhibition) in assay [5] was 62.7% (active); in [6], 59.7% (active). Further, the inhibition in [1] was -10.3% (inactive). Also, the red/green cell ratio (normalised) in assay [11] was 1.29 (inactive). For the same compound, the normalised cell number in [11] (setting [20]) was 0.66; in assay [11] (setting [21]), 0.85. The fold change in assay [12] (stronger effect = lower value) was 0.701 (inactive); in assay [12] (setting [22]), 4.9. The values for the cell count in assay [12] (setting [23]) and in assay [12] (setting [24]) were 7410 and 10600, respectively. Also, the remaining NAD in assay [13] is 48 nM (active).

As for `CN1C[C@H](CNC(=O)OCc2ccccc2)C[C@@H]2c3cccc4c3c(cn4C)C[C@H]21`, the period change in assay [14] was 0.135 h (inactive). In assay [15], the survival was 2.67 (inactive). Further, in assay [9], the parasite load remaining was 77.5% (inactive) and 64.4% (inactive). Further, the viability in assay [9] was 74.4% and 69.2%. The inhibition was -2% (inactive) in assay [16] and -7.03% (inactive) in assay [1]. Further, the nuclear beta-catenin stimulation in [2] (at 10 µM) is 53.7% (active); in assay [2] (stimulation, at 2 µM) it was 5.7%. Moreover, the viability decrease in assay [3] is 93.3% (active). For the same compound, in assay [4], the inhibition of viability was 94% (active). The viability decrease (inhibition) in assay [5] was 101% (active); in assay [6], 92.2% (active). Also, the remaining activity (as a rule, the signal under treatment as a percentage of the control signal) in [17] was 130% (inactive). The fold change in assay [12] (stronger effect = lower value) is 0.705 (inactive) and 0.866 (inactive) and 0.969 (inactive); in [12] (setting [22]), 1.05 and 1.44 and 0.756. Also, the cell count is 1820 and 6760 and 7430 in [12] (setting [23]); 2580 and 7810 and 7670 in assay [12] (setting [24]). Besides, the z-score in assay [18] (MELAS cybrid survival, CellTiter-Glo 48 h, stronger effect = higher value) is 0.443 (inactive); in assay [18] (Rieske KO mouse fibroblast survival, CellTiter-Glo 72 h) it was 0.114; in assay [19] it was -1.27 (inactive) and -0.62 (inactive). Moreover, the remaining NAD in assay [13] is 10 nM (inactive).

On to `CN1[C@@H]2C[C@@H]3C[C@H]1[C@H](O)[C@H]2O3`, for which the inhibition in assay [1] is -5.75% (inactive).

With `C=C[C@H]1CN2CCC1C[C@H]2[C@H](OC(=O)OCC)c1ccnc2ccc(OC)cc12` (some centres undefined), in assay [1], the inhibition was 4.32% (inactive).

For `COc1cccc2c1C(=O)c1c(O)c3c(c(O)c1C2=O)C[C@@](O)(C(=O)CO)CC3OC1CC(N2CCOC(OC)C2)C(O)C(C)O1` (some centres undefined), the nuclear beta-catenin stimulation in assay [2] (at 10 µM) is 13.6% (active); in [2] (stimulation, at 2 µM), 47.6%. The insulin secretion stimulation in assay [7] was 1.1% (inactive). In addition, the GLP1 secretion stimulation in assay [8] is 7.5% (inactive).

For the compound `ClC1=C(Cl)[C@@]2(Cl)[C@@H]3[C@H]4C[C@@H]([C@H]5O[C@@H]45)[C@H]3[C@@]1(Cl)C2(Cl)Cl`, in [1], the inhibition is -14% (inactive).

`CC1(C)[C@H](O)CC(=O)[C@@]2(C)[C@@H]1CC(=O)[C@]1(C)[C@H]2CC[C@@]2(C)[C@H](c3ccoc3)OC(=O)[C@H]3O[C@]321`: the inhibition in assay [1] is 8.09% (inactive).

As for `CC=CC1C(C(=O)OCc2c(F)c(F)c(COC)c(F)c2F)C1(C)C` (centres undefined), the nuclear beta-catenin stimulation in [2] (at 10 µM) is 2.1% (inactive); in assay [2] (stimulation, at 2 µM), -0.3%. The insulin secretion stimulation in assay [7] was 0.95% (inactive). In assay [8], the GLP1 secretion stimulation was -3.8% (inactive).

Take `CC(C)=CCC[C@]1(C)C=Cc2c(O)c3c(c(CC=C(C)C)c2O1)O[C@]12C(=C[C@@H]4C[C@H]1C(C)(C)O[C@@]2(C/C=C(/C)C(N)=O)C4=O)C3=O`: the inhibition in assay [1] was -5.75% (inactive).

For the compound `COP(=O)(NC(C)=O)SC` (centres undefined), the inhibition in assay [1] is -9.95% (inactive).

Regarding `COc1ccc2[nH]cc(CCN)c2c1`, in assay [14], the period change was -0.125 h (inactive). For the same compound, the parasite load remaining in [9] is 58.9% (inactive). In addition, the viability in assay [9] came out at 68.9%. Moreover, the inhibition in assay [16] is -2% (inactive); in [1], 0.367% (inactive). The red/green cell ratio (normalised) in [11] is 0.84 (inactive). The figures for the normalised cell number in [11] (setting [20]) and in assay [11] (setting [21]) were 1.18 and 0.99, respectively. Moreover, the remaining activity in assay [17] was 109% (inactive). Moreover, the fold change in assay [12] (stronger effect = lower value) was 1.03 (inactive) and 0.901 (inactive); in assay [12] (setting [22]) it was 1.64 and 1.2. Moreover, the cell count in assay [12] (setting [23]) was 10600 and 8900; in [12] (setting [24]), 10300 and 9880. Further, the z-score in assay [19] was 0.225 (inactive) and 0.515 (inactive).

On to `COc1cc2c(cc1OC)[C@@]13CCN4CC5=CCO[C@H]6CC(=O)N2[C@H]1[C@H]6[C@H]5C[C@H]43`, for which, in assay [9], the parasite load remaining is 80.5% (inactive) and the viability turned out to be 63.8%. Moreover, the inhibition in [1] was 7.74% (inactive). For the same compound, in [13], the remaining NAD is 10 nM (inactive).
